PubChem BioAssay AID1259421 (Broad Institute, 2018)
Several values for one entry are separate records, joined by “and”; a condition that tells them apart may be missing. Identical values can stand only once. Hit rate of the full screen: of about 6,400 compounds, about 610 (9.5%) were called active. This is one part of a sample in which actives are shown more often than they occur. Rule as the data show it: active = activity change below about -70%; inconclusive = no clear call, values can overlap the other calls; inactive = above that. More than one record can exist for a structure, and the calls need not agree.

assay: T. gondii ME49Luc in HeLa cells, luciferase assay, 72 h, no IFN-y (AID 1259421); conditions: stronger effect = lower value, concentration not given here

SMILES	activity change, negative = inhibition
CCOc1cc(/C=C(/C#N)C(N)=O)cc(CSc2ccccc2)c1O	32.6% (inactive)
COc1ccccc1OC(=O)CNC(=O)Cc1ccc(C(=O)c2ccc(C)cc2)n1C	15.7% (inactive)
Cc1cc(O)cc2c1O[C@](C)(CCC[C@H](C)CCC[C@H](C)CCCC(C)C)CC2	-4.66% (inactive)
CC(C)C1CCC(C(=O)N[C@H](Cc2ccccc2)C(=O)O)CC1 (some centres undefined)	20.3% (inactive)
C[C@]12C=CC(=O)C=C1CCC1C2[C@@H](O)C[C@@]2(C)C1CC[C@]2(O)C(=O)COC(=O)CCC(=O)O (some centres undefined)	-10.6% (inactive) and -6.45% (inactive)
Brc1cccc(Nc2ncnc3cc4nc[nH]c4cc23)c1	3.71% (inactive)
CNC(=O)c1c(F)cccc1Nc1nc(Nc2cc3c(cc2OC)CCN3C(=O)CN(C)C)nc2[nH]ccc12	-10.7% (inactive)
O=C(CCCCCN1C(=O)c2cccc3cccc(c23)C1=O)NO	-90.6% (active)
CN1CCN(C2=Nc3cc(F)ccc3Cc3ccccc32)CC1	-3.95% (inactive)
N=C1CCCN1Cc1[nH]c(=O)[nH]c(=O)c1Cl	3.86% (inactive)
Cc1ccnc(NC(=O)C(C)c2cccc(C(=O)c3ccccc3)c2)c1 (centres undefined)	48.4% (inactive)
C[C@@H]1O[C@@]2(CS1)CN1CCC2CC1 (racemic)	6.56% (inactive)
COc1cc(Br)c(S(=O)(=O)Nc2ccc(Cl)c(O[C@@H]3CCN(C)C3)c2)cc1OC	5.97% (inactive)
O=C(O)c1ccc2c(c1)OCO2	16% (inactive)
COC(=O)[C@H](CC(C)C)NC(=O)[C@@H](N)CC(C)C	4.82% (inactive)
COc1c(-c2ccc3cc(NS(C)(=O)=O)ccc3c2)cc(-n2ccc(=O)[nH]c2=O)cc1C(C)(C)C	17.6% (inactive)
O=c1c2cc(O)c(O)cc2oc2cc(O)c(C3O[C@H](CO)[C@H](O)[C@@H](O)[C@H]3O)c(O)c12 (some centres undefined)	3.15% (inactive)
COc1ccc2c(O[C@H]3CC4C(=O)N(C)CCCC/C=C\[C@@H]5C[C@@]5(C(=O)NS(=O)(=O)C5CC5)NC(=O)[C@@H]4C3)cc(-c3nc(C(C)C)cs3)nc2c1C (some centres undefined)	-71.4% (active)
O=C(NO)c1cnc(N2CCN(S(=O)(=O)c3ccc4ccccc4c3)CC2)nc1	-82.9% (active)
C[C@]12CC[C@H](O)CC1=CCC1C2CC[C@]2(C)C(n3cnc4ccccc43)=CCC12 (some centres undefined)	-67.5% (inactive)
Cc1occc(=O)c1CC=O	1.36% (inactive)
COc1ccc(C(=O)Nc2c(Cl)cncc2Cl)cc1OC1CCCC1	3.75% (inactive)
CC(C)C(=O)Nc1ccc([N+](=O)[O-])c(C(F)(F)F)c1	12.9% (inactive)
CCN(CCO)CCCOc1ccc2c(Nc3cc(CC(=O)Nc4cccc(F)c4)[nH]n3)ncnc2c1	18.9% (inactive)
COC(=O)[C@@]1(C)CCC[C@]2(C)c3ccc(O)c(C(C)C)c3CCC12 (some centres undefined)	-72.7% (active)

SMILES	activity change, negative = inhibition
CCCc1nc(C(C)(C)O)c(C(=O)OCc2oc(=O)oc2C)n1Cc1ccc(-c2ccccc2-c2nn[nH]n2)cc1	2.42% (inactive) and 2.73% (inactive)
Cc1nc2ccc(CN(C)c3ccc(C(=O)N[C@@H](CCC(=O)O)C(=O)O)s3)cc2c(=O)[nH]1	-4.51% (inactive)
CCCCCCCCCCCC1C(=O)C(=O)CC(=O)C1=O	-89.4% (active) and -2.92% (inactive)
CCC1(O)CC2CN(CCc3c([nH]c4ccccc34)C(C(=O)OC)(c3cc4c(cc3OC)N(C)C3C(O)(C(=O)OC)C(C(=O)OC)C5(CC)C=CCN6CCC43C65)C2)C1 (centres undefined)	-82.9% (active)
O=c1cc[nH]c(=O)[nH]1	14.2% (inactive)
Nc1ncnc2c1ncn2CCOCP(=O)(O)O	5.36% (inactive)
O=C(OC1C[C@H]2CC[C@@H](C1)[N+]21CCCC1)C(O)(c1ccccc1)c1ccccc1 (some centres undefined)	13% (inactive)
CCNC(=O)c1noc(-c2cc(C(C)C)c(O)cc2O)c1-c1ccc(CN2CCOCC2)cc1	-87.9% (active)
CC(=O)c1ccc(N2CCOCC2)cc1O	0.777% (inactive)
c1ccc(-c2cc3ccccc3[nH]2)cc1	106% (inactive)
COC12CC(COC(=O)c3cncc(Br)c3)CN(C)C1Cc1cn(C)c3cccc2c13 (centres undefined)	13.7% (inactive)
CCC[C@@H]1C[C@@H](C(=O)NC(C(C)Cl)[C@H]2O[C@H](SC)[C@H](O)[C@@H](O)[C@H]2O)N(C)C1 (some centres undefined)	-1.81% (inactive) and 9.35% (inactive)
COc1cc(C(=O)NC2CCCNC2)cc(OC)c1OC (centres undefined)	25.6% (inactive)
CCCCCCCCCCCCCCCC[n+]1ccccc1	-12.3% (inactive) and -82.5% (active)
O=C(Nc1ccncc1)Nc1ccc(-c2nc(N3CCOCC3)nc(N3C4CCC3COC4)n2)cc1	-80% (active)
COc1ccc(-c2cc(=O)c3c(O)c(OC)c(O[C@H]4O[C@H](CO[C@@H]5O[C@@H](C)[C@H](O)[C@@H](O)[C@H]5O)[C@@H](O)[C@H](O)[C@H]4O)cc3o2)cc1	15.1% (inactive)
O=C1Cc2c([nH]c3ccc(Br)cc23)-c2ccccc2N1	406% (inactive) and -6.73% (inactive)
CCCN(CCC)C(=O)C(CCC(=O)O)NC(=O)c1ccccc1 (centres undefined)	-0.127% (inactive) and 11.8% (inactive)
Fc1ccc(-c2nc3n(c2-c2ccncc2)CCS3)cc1	-79.8% (active)
CC1(C)CCC(CN2CCN(c3ccc(C(=O)NS(=O)(=O)c4ccc(NCC5CCOCC5)c([N+](=O)[O-])c4)c(Oc4cnc5[nH]ccc5c4)c3)CC2)=C(c2ccc(Cl)cc2)C1	-89.7% (active)
CS(=O)(=O)c1ccc(-c2cc(Br)sc2-c2ccc(F)cc2)cc1	22.9% (inactive) and 24.6% (inactive)
O=C(CCc1ccc(O)cc1)c1c(O)cc(O)cc1O[C@@H]1O[C@H](CO)[C@@H](O)[C@H](O)[C@@H]1O	6% (inactive)
CC(=O)[C@H]1CCC2C3CC=C4C[C@@H](OC(=O)CCC(=O)O)CC[C@]4(C)C3CC[C@@]21C (some centres undefined)	4.41% (inactive) and 6.51% (inactive)
O=c1[nH]c(=O)n([C@H]2CC(O)[C@@H](CO)O2)cc1C(F)(F)F (some centres undefined)	7.06% (inactive)
